Results published in PubChem BioAssay AID2284364 (EPA ToxCast).
Active and inactive are the calls of the source. Rule for the calls: active = hit-call score of the fitted dose curve at least 0.9, where 1 is the maximum; inactive = score below 0.9.

Molecular target: Peroxisome proliferator-activated receptor gamma (Homo sapiens) (UniProt P37231)
Assay: ERF_US_NR_hPPARG: Eurofins (ERF) Nuclear Receptor (NR) Cell Based Protein-Protein Interaction LeadHunter Assay for human Peroxisome Proliferator-activated Receptor-gamma (PPARg) Agonism
Description: ERF_US_NR_hPPARG is a cell-based, single-readout assay that uses extracted gene-proteins in a cell-line assay. Measurements were taken 5 hours after chemical dosing in a 384-well plate. See PPARgamma Human NHR Cell Based Agonist Protein-Protein Interaction Assay, DiscoverX.ERF_US_NR_hPPARG is an assay component calculated from the ERF_US_NR_hPPARG assay. It is designed to measure […] using a type of binding reporter as detected by scintillation counting with radiometry technology.Data from the assay component ERF_US_NR_hPPARG was analyzed at the assay endpoint, ERF_US_NR_hPPARG, in the positive analysis fitting direction relative to DMSO as the negative control and baseline of activity. Using a type of binding reporter, gain-of-signal activity can be used to understand changes in binding as they relate to gene PPARG. To generalize the intended target to other relatable targets, this assay endpoint is annotated to the nuclear receptor intended target family, where the subfamily is non-steroidal.
Cells were seeded in a total volume of 20 uL into white walled, 384-well microplates and incubated at 37C overnight prior to testing.Briefly, intermediate dilution of sample stocks was performed to generate 5X sample in assay buffer. 5 uL of 5X sample was added to cells and incubated at 37C for 300 minutes. […] The results are expressed as a percent efficacy of the control ligand.

Peroxisome proliferator-activated receptor gamma (Homo sapiens), sequence (P37231 whole entry, looked up): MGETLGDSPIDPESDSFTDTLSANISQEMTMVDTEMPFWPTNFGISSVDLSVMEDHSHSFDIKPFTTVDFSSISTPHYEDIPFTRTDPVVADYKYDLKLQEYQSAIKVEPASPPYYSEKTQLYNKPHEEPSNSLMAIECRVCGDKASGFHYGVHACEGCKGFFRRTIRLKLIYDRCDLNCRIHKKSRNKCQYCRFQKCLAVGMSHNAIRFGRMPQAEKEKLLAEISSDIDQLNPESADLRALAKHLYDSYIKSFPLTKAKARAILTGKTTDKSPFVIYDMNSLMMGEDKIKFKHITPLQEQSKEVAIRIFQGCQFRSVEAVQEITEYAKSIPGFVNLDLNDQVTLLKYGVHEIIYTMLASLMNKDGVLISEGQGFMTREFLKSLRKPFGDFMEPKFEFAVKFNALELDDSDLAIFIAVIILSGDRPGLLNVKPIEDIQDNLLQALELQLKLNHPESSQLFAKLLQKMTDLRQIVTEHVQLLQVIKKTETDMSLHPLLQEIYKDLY

For `O=S(=O)(O)C(F)(F)C(F)(F)C(F)(F)C(F)(F)C(F)(F)C(F)(F)C(F)(F)C(F)(F)F`, the outcome was “inactive”.
